Screens deposited in PubChem BioAssay by National Center for Advancing Translational Sciences (NCATS).
In the library only some 2.6% were active in any assay of this set; here they are far more common.
TGFb inhibitor: inhibitors of TGF-b signaling; 410,000 tested, 1.2% active; AID 588855; HepG2 CAGA-GFP TGF-b/SMAD3 reporter, GFP fluorescence, 18 h; TGF-beta stimulated, 500 pg/mL final; Potency, µM (series often up to 46.1 µM), usual class: inhibitors; note: nearly all actives have a fitted effect of over 65% in size
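Using HEPG2 CAGA-GFP reporter cells at 1000 cells/well, we pinned test compounds, stimulated with recombinant TGF-beta (500 pg/mL final) and measured total well GFP after 18 h.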
uPA surface inh: cell surface uPA generation inhibition | Potency, µM (series often up to 38.3 µM), actives largely listed as inhibitors | cell surface uPA generation assay, qHTS | 330,000 tested, 0.31% active | AID 540303; active = well fitted inhibition curve with a large enough effect; inconclusive = small, poorly fitted or top-dose-only effect; inactive = no such curve, though single readings can be large or run the other way; tested in mouse RAW 264.7 cells; note: nearly all actives have a fitted effect of over 55% in size
HepG2 tox-1: kills HepG2 cells in TGF-b inhibitor counter-screen; Potency, µM (titrated, usually from 46.1 µM), most hits filed as cytotoxic; 410,000 tested, 0.76% active; AID 588856; HepG2 CAGA-GFP viability, ATP luminescence, 18 h
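HepG2 CAGA-GFP cells (1000/well, DMEM with 1% FBS) received compound, then TGF-beta at 500 pg/mL final, and were incubated 18 hours at 37 degrees C. Viability was read by CellTiter-Glo luminescence. Media-only wells were set as complete cell-killing and DMSO as no toxicity.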
ATXN viability: viability counter-screen for ATXN expression inhibitors; S2 cells (HEK-293 line with an ATXN2-luciferase reporter) viability, CellTiter-Fluor protease fluorescence, 24 h; 400,000 tested, 0.49% active; Potency, µM (highest dose often 56.7 µM), most hits filed as cytotoxic; note: nearly all actives have a fitted effect of over 40% in size
ATXN2 expr inh: reduces ATXN2 reporter expression in HEK-293 cells | AID 1745845 | HEK-293 ATXN2-luciferase reporter, luminescence, 24 h | 360,000 tested, 0.72% active | Potency, µM (top dose mostly 57 µM), hits mostly inhibitors; note: nearly all actives have a fitted effect of over 55% in size
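qHTS (up to 57 uM final) was run with 24 h compound exposure of reporter cells at 37 °C. Each well was multiplexed: SteadyGlo luminescence measured ATXN2-luciferase expression after a fluorogenic Gly-Phe-AFC viability readout (25 uM final).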
Giardia killer: kills Giardia lamblia. AID 540267. 340,000 tested, 0.15% active. Giardia lamblia trophozoite viability. activity change, % at 7.66 µM, hits read low; in the data active = activity change below about -80%; inconclusive = between about -30% and that limit;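 note: parasites exposed to compound for two days anaerobically before the ATP read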
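Viability, read as ATP luminescence: trophozoites at 100 cells/well, compound added, 48 hrs anaerobic at 37 deg C, then 15-30 min room-temperature development before reading.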
TGFb confirm: confirmation of TGF-b signaling inhibitors in HepG2 reporter cells. Potency, µM (top dose mostly 46.1 µM), usual class: inhibitors. shares compounds with TGFb inhibitor. AID 720534. HepG2 CAGA-GFP TGF-b reporter, GFP fluorescence, 18 h; cells stimulated with TGF-beta, 500 pg/mL. 1,600 tested, 63% active; note: nearly all actives have a fitted effect of over 65% in size
HepG2 tox-2: toxic to HepG2 cells in TGF-b counterscreen. shares compounds with TGFb inhibitor. HepG2 CAGA-GFP viability, ATP luminescence, 18 h; cells stimulated with TGF-beta, 500 pg/mL. Potency, µM (top dose mostly 46.1 µM), actives largely listed as inhibitors. 1,600 tested, 27% active. AID 720535; note: nearly all actives have a fitted effect of over 70% in size
CCL64 TGFb inh: blocks TGF-b signaling in CCL64 reporter cells; Potency, µM (series often up to 46.1 µM), hits mostly inhibitors; CCL64 CAGA-GFP reporter, TGF-b stimulated, GFP fluorescence, 18 h; AID 720536; 1,600 tested, 41% active; shares compounds with TGFb inhibitor; note: nearly all actives have a fitted effect of over 65% in size
COP TGFb inh: TGF-b inhibition validated with COP promoter; 1,600 tested, 3% active; AID 720537; shares compounds with TGFb inhibitor; HepG2 COP-GFP TGF-b reporter, GFP fluorescence, 18 h; cells stimulated by added recombinant TGF-beta; Potency, µM (highest dose often 46.1 µM), most hits filed as inhibitors; note: nearly all actives have a fitted effect of over 70% in size
Of the large screens only hits and unclear results are named; the others gave an inactive call (follow-up assays come after a bar, where shown). Unless noted, calls come from the whole dose curve; as a rule, active = well fitted curve in the direction sought with a large enough effect; inconclusive = small, poorly fitted or top-dose-only effect, or another doubt; inactive = no such curve, though single readings can be large; an effect the other way counts as inactive or inconclusive.

COc1ccc(OC)c(CCNC(=O)CSc2ccsc2[N+](=O)[O-])c1	uPA surface inh inconclusive, Giardia killer inconclusive
COc1ccc(C(=O)C(CCC(CNC(C)(C)C)C(=O)c2ccc(OC)cc2)CNC(C)(C)C)cc1 (stereo not drawn)	TGFb inhibitor 7.1µM, ATXN viability inconclusive, ATXN2 expr inh inconclusive | TGFb confirm inconclusive | HepG2 tox-2 18µM | CCL64 TGFb inh 4.1µM | COP TGFb inh inconclusive
COc1ccc(NS(=O)(=O)c2ccc(OC)c(N(C)S(=O)(=O)c3ccc(Cl)cc3)c2)cc1	TGFb inhibitor 10µM, ATXN viability inconclusive, ATXN2 expr inh inconclusive | TGFb confirm 7.3µM | HepG2 tox-2 inconclusive | CCL64 TGFb inh inconclusive | COP TGFb inh inactive
Cc1cc(C)c(NC(=O)CNC(=O)CSc2nnc(N)s2)c(C)c1	none
CCOC(=O)c1ccc(-n2[nH]c(-c3ccccc3)cc2=O)cc1	TGFb inhibitor inconclusive, HepG2 tox-1 10µM, ATXN2 expr inh inconclusive (no result: uPA surface inh) | TGFb confirm 16µM | HepG2 tox-2 inconclusive | CCL64 TGFb inh inconclusive | COP TGFb inh inactive
CCOc1ccc(CCN2C(=S)N([C@@H](CC(C)C)CN3CCCC3CN3C(=S)NC[C@@H]3Cc3ccc(O)cc3)C[C@@H]2Cc2ccccc2)cc1 (stereo partly drawn)	TGFb inhibitor inconclusive | TGFb confirm inconclusive | HepG2 tox-2 inactive | CCL64 TGFb inh inconclusive | COP TGFb inh inactive
COC(=O)c1ccc2nc(-c3ccco3)c(Cc3cccc(F)c3)n2c1	TGFb inhibitor 14µM (no result: uPA surface inh, Giardia killer) | TGFb confirm 21µM | HepG2 tox-2 inactive | CCL64 TGFb inh inconclusive | COP TGFb inh inactive
O=C(CSC1=NNC(c2ccccn2)S1)Nc1ccc(C(F)(F)F)cc1 (stereo not drawn)	TGFb inhibitor inconclusive, ATXN2 expr inh inconclusive | TGFb confirm inactive | HepG2 tox-2 inactive | CCL64 TGFb inh inconclusive | COP TGFb inh inactive
CCCS(=O)(=O)Nc1ccc(Nc2c3ccccc3nc3ccccc23)c(OC)c1	TGFb inhibitor 10µM, ATXN viability 12µM, ATXN2 expr inh inconclusive | TGFb confirm inconclusive | HepG2 tox-2 15µM | CCL64 TGFb inh 13µM | COP TGFb inh inactive
CSc1nnc(CNS(=O)(=O)c2ccc(F)cc2F)n1-c1ccccc1C	none (no result: TGFb inhibitor, uPA surface inh, HepG2 tox-1, ATXN2 expr inh, Giardia killer)
CCOC(=O)/C(=N/Nc1ccc(Br)cc1)N1CC(C)OC(C)C1 (stereo not drawn)	none
CS(=O)(=O)c1nc(S(=O)(=O)c2ccc(Cl)cc2)c(N2CCCCCC2)s1	none
CC1CCCCC1NC(=O)CSc1ccsc1[N+](=O)[O-] (stereo not drawn)	Giardia killer inconclusive
N[C@@H](C(=O)N[C@H]1C(=O)N2C(C(=O)O)=C(Cl)CC[C@H]12)c1ccccc1	none (no result: TGFb inhibitor, uPA surface inh, HepG2 tox-1, ATXN2 expr inh, Giardia killer)
O=S(Cc1ccc(Br)cc1)Cc1nnc(SCc2ccc(Br)cc2)n1-c1ccccc1 (stereo not drawn)	TGFb inhibitor 8.9µM | TGFb confirm 21µM | HepG2 tox-2 inconclusive | CCL64 TGFb inh inconclusive | COP TGFb inh inactive
O=S(=O)(c1ccc2nc(SCc3ccc(Cl)cc3)[nH]c2c1)N1CCOCC1	TGFb inhibitor 10µM | TGFb confirm 12µM | HepG2 tox-2 inactive | CCL64 TGFb inh inconclusive | COP TGFb inh inactive
CC[C@@H]1C(c2ccccc2)=NN(c2ccccc2)[C@H]1C(=O)N1CCOC1=O	TGFb inhibitor inconclusive (no result: ATXN viability) | TGFb confirm inactive | HepG2 tox-2 inactive | CCL64 TGFb inh inactive | COP TGFb inh inactive
O=C(O)c1ccc(NC2=C/C(=N/S(=O)(=O)c3ccccc3)c3ccccc3C2=O)cc1	TGFb inhibitor 5.6µM, HepG2 tox-1 4µM, ATXN2 expr inh 35µM (no result: ATXN viability) | TGFb confirm 6.5µM | HepG2 tox-2 18µM | CCL64 TGFb inh 12µM | COP TGFb inh inconclusive
CCCCOC(=O)c1ccc(Nc2ncnc3nc[nH]c23)cc1	none
COc1ccccc1-c1csc2ncnc(Sc3nnnn3C)c12	TGFb inhibitor inconclusive, uPA surface inh inconclusive
COc1ccc(CCN(C)Cc2cc(-c3cncnc3)ccc2O)cc1OC	none (no result: TGFb inhibitor, uPA surface inh, HepG2 tox-1, ATXN2 expr inh, Giardia killer)
O=C(Nc1ccc(Cl)cc1)N(Cc1nc2ccccc2c(=O)[nH]1)Cc1cccs1	TGFb inhibitor 10µM, ATXN viability inconclusive | TGFb confirm 21µM | HepG2 tox-2 inconclusive | CCL64 TGFb inh inconclusive | COP TGFb inh inactive
CCOc1c(Cl)cc(/C=N/NC(N)=S)cc1OC	TGFb inhibitor 14µM (no result: ATXN2 expr inh) | TGFb confirm inconclusive | HepG2 tox-2 inactive | CCL64 TGFb inh inconclusive | COP TGFb inh inactive
CCOc1ccc(CCN2C(=S)N([C@@H](Cc3ccc(O)cc3)CN3CCC[C@@H]3CN3C(=S)NC[C@@H]3Cc3ccccc3)C[C@@H]2Cc2ccc(O)cc2)cc1	TGFb inhibitor 8.9µM, ATXN viability inconclusive (no result: uPA surface inh, Giardia killer) | TGFb confirm 6.5µM | HepG2 tox-2 inconclusive | CCL64 TGFb inh 5.8µM | COP TGFb inh inactive
CC(=O)OC1CCC2(C)C(CCC3C4CC=C(C(C)=O)C4(C)OC(=O)CC32)C1 (stereo not drawn)	TGFb inhibitor 4µM, HepG2 tox-1 13µM, ATXN viability 2.5µM (no result: uPA surface inh, ATXN2 expr inh, Giardia killer) | TGFb confirm 18µM | HepG2 tox-2 12µM | CCL64 TGFb inh 2.9µM | COP TGFb inh inconclusive
CCc1cc(-c2[nH]ncc2-c2ccc(OC)cc2)c(O)cc1O	ATXN2 expr inh inconclusive
COc1cc2c(cc1OC)C1Cc3ccc(OC)c(OC)c3CN1CC2 (stereo not drawn)	none
CCN(CC)S(=O)(=O)c1ccc2oc(SCC(=O)Nc3cc(C)on3)nc2c1	TGFb inhibitor 10µM, ATXN2 expr inh inconclusive | TGFb confirm inconclusive | HepG2 tox-2 inconclusive | CCL64 TGFb inh inactive | COP TGFb inh inactive
O=S(=O)(/N=C/c1ccccc1O)c1cccs1	none
CC(=O)Oc1ccc(-c2ccc(C(=O)Nc3cccc(S(=O)(=O)N4CCOCC4)c3)cc2)cc1	TGFb inhibitor 11µM | TGFb confirm 21µM | HepG2 tox-2 inconclusive | CCL64 TGFb inh inconclusive | COP TGFb inh inactive
Cc1ccc2nc(N3CCN(C(=O)c4ccc(F)cc4)CC3)c(C#N)cc2c1	TGFb inhibitor 10µM (no result: ATXN2 expr inh) | TGFb confirm inconclusive | HepG2 tox-2 inactive | CCL64 TGFb inh inconclusive | COP TGFb inh inactive
